Several values for one entry are separate records, joined by “and”; a condition that tells them apart may be missing. Identical values can stand only once. Results filed as inconclusive are left out. Where a call stands in place of a potency, no number is given. A structure can be active in one record and inactive in another. Activity calls are given as the source filed them. Unless noted, the call rests on the fitted dose curve; in most records, active means well fitted curve in the direction sought with a large enough effect in the repeat runs; inconclusive means weak or mixed curves; inactive means no such curve, though single readings can be large; an effect the other way counts as inactive or inconclusive.
Columns and labels:
[1] = molecular target: Thyrotropin receptor (Homo sapiens) (UniProt P16473); experiment: qHTS assay to identify small molecule antagonists of the thyroid stimulating hormone receptor (TSHR) signaling pathway (AID 1259385; calls by dose curve; further: nearly all actives have a fitted effect of over 20% in size)
Outline: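 Antagonist mode: compound-treated TSHR-expressing HEK293 cells were stimulated with 1.5 ng/mL TSH (final) in presence of Ro20-1724 for 30 min at RT. HTRF cAMP detection after 1 h; each compound tested at 15 concentrations, triplicate.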

[2] = qHTS assay to identify small molecule agonists of the estrogen receptor alpha (ER-alpha) signaling pathway in the presence of an antagonist - cell viability counter screen (AID 1259386); further: series mostly up to about 92 µM; nearly all actives have a fitted effect of over 30% in size
Outline: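 Compounds tested at 15 concentrations for 22 h at 37C alongside 10.0nM (final) ICI-182,780 antagonist, in VM7Luc4E2 cells grown in phenol red-free, charcoal-stripped medium. Viability read by CellTiter-Fluor fluorescence after 1 h reagent incubation.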

[3] = qHTS assay to identify small molecule antagonists of the progesterone receptor (PR) signaling pathway - cell viability counter screen (AID 1346798); further: series mostly up to about 92 µM; nearly all actives have a fitted effect of over 50% in size
Outline: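 Counter screen for cytotoxicity: viability of PR-UAS-bla HEK293T cells was measured with CellTiter-Glo luminescence following 16 hr compound exposure in the presence of R5020.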

[4] = qHTS assay to identify small molecule agonists of the progesterone receptor (PR) signaling pathway - cell viability counter screen (AID 1346799; calls by dose curve; further: nearly all actives have a fitted effect of over 45% in size; further: potency means the concentration at half of the fitted maximal effect)
Outline: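 Cells (PR-UAS-bla HEK293T) are plated at 3,000/well in 2% charcoal-stripped FBS medium, rested 6 hr, dosed and incubated 16 hr at 37C. CellTiter-Glo is then added and luminescence measured after 30 min at room temperature.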

[5] = qHTS assay to identify small molecule antagonists of the TGF-beta/Smad signaling pathway - cell viability counter screen (AID 1346824); further: nearly all actives have a fitted effect of over 50% in size
Outline: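 Cytotoxicity counter-screen run in the same wells as the beta-lactamase Smad reporter read: CellTiter-Glo luminescence after 30 min at room temperature. HEK 293T SBE-bla cells had 5 hr compound exposure at 37 C with TGF-beta1 (0.25 ng/mL stock).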

[6] = qHTS assay to identify small molecule agonists of the TGF-beta/Smad signaling pathway - cell viability counter screen (AID 1346829); further: top concentration of the series differs between compounds; nearly all actives have a fitted effect of over 45% in size
Outline: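 Luminescence from CellTiter-Glo, read after a 30 min room-temperature incubation, gives cell viability of SBE-bla HEK 293T cells treated 5 hr with compounds at 37 C.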

[7] = qHTS assay to identify small molecule agonists of the TGF-beta/Smad signaling pathway (AID 1346859; active means well fitted activation curve with a large enough effect in the signal ratio in the repeat runs, not every such curve was filed as active; the % refers to the signal ratio; further: series mostly up to about 77 µM)
Outline: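 Reporter line: HEK 293T with stably integrated SBE-controlled beta-lactamase. Compound exposure lasts 5 hr at 37 C and 5% CO2; substrate loading follows for 2 hr at room temperature, with emission read at 460 and 530 nm.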

[8] = molecular target: Progesterone receptor (Homo sapiens) (UniProt P06401); experiment: qHTS assay to identify small molecule agonists of the progesterone receptor (PR) signaling pathway (AID 1346784; calls by dose curve; further: nearly all actives have a fitted effect of over 30% in size)
Outline: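 Cells (PR-UAS-bla HEK 293T, GripTite) were plated in assay medium containing 2% charcoal-stripped FBS and incubated 6 hr. Test compounds in DMSO were added for 16 hr at 37C. FRET substrate was then loaded for 2 hr at room temperature before fluorescence reading.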

[9] = molecular target: Thyrotropin-releasing hormone receptor (Homo sapiens) (UniProt P34981); experiment: qHTS assay to identify small molecule antagonists of the thyrotropin-releasing hormone receptor (TRHR) signaling pathway (AID 1346877; active means well fitted inhibition curve with a large enough effect in the repeat runs, not every such curve was filed as active; further: series mostly up to about 51 µM)
Outline: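 Antagonist mode: after a 5 min room-temperature compound exposure, cells were stimulated with 1 nM (final) TRH. Dye-loaded TRHR-HEK293 cells were used, and calcium-dependent fluorescence was followed for 3 min, with 15-point titrations run in triplicate.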

[10] = molecular target: Progesterone receptor (Homo sapiens) (UniProt P06401); experiment: qHTS assay to identify small molecule antagonists of the progesterone receptor (PR) signaling pathway (AID 1346795; active means well fitted inhibition curve with a large enough effect in the signal ratio in the repeat runs, not every such curve was filed as active; the % refers to the signal ratio)
Outline: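 Antagonist mode: compounds tested against 1 nM (final) promegestone stimulation in HEK293T cells expressing PR-UAS-bla reporter, 16 hr at 37C, 5% CO2; beta-lactamase activity detected via B/G FRET substrate after 2 hr at room temperature.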

Thyrotropin-releasing hormone receptor (Homo sapiens), sequence (P34981 whole entry, looked up): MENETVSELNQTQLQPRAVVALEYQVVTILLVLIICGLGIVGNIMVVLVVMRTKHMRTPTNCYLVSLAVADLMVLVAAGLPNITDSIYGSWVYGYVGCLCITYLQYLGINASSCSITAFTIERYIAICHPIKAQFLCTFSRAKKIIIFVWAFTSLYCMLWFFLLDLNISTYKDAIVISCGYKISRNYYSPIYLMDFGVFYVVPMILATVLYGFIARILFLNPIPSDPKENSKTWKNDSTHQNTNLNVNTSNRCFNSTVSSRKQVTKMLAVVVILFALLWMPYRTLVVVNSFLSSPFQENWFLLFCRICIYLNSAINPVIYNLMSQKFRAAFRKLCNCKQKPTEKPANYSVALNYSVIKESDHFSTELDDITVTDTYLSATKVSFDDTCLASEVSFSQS
Progesterone receptor (Homo sapiens), sequence (P06401 whole entry, looked up): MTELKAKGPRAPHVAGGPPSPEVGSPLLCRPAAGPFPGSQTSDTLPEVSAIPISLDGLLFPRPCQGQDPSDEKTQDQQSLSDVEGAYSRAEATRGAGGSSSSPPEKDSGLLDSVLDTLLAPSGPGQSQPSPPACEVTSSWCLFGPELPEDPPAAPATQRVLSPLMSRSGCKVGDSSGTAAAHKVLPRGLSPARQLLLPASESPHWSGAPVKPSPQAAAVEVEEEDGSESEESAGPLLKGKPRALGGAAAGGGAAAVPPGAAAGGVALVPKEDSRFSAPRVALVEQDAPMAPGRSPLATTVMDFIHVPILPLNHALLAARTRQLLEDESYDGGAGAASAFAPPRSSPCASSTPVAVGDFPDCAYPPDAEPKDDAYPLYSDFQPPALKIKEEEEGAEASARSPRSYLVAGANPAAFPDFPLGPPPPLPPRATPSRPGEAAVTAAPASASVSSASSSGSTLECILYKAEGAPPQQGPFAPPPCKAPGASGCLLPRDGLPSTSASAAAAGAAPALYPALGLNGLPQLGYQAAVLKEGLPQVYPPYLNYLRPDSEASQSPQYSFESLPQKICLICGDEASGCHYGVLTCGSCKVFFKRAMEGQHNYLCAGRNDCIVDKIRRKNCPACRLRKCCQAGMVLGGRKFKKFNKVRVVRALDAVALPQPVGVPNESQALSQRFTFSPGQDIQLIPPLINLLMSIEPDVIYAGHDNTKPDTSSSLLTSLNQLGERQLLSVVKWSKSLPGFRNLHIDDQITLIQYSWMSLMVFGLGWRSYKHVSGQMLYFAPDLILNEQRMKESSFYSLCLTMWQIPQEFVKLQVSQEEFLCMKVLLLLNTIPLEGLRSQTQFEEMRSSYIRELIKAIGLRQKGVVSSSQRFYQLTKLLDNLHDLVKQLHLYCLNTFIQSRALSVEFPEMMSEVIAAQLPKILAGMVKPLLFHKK
Thyrotropin receptor (Homo sapiens), sequence (P16473 whole entry, looked up): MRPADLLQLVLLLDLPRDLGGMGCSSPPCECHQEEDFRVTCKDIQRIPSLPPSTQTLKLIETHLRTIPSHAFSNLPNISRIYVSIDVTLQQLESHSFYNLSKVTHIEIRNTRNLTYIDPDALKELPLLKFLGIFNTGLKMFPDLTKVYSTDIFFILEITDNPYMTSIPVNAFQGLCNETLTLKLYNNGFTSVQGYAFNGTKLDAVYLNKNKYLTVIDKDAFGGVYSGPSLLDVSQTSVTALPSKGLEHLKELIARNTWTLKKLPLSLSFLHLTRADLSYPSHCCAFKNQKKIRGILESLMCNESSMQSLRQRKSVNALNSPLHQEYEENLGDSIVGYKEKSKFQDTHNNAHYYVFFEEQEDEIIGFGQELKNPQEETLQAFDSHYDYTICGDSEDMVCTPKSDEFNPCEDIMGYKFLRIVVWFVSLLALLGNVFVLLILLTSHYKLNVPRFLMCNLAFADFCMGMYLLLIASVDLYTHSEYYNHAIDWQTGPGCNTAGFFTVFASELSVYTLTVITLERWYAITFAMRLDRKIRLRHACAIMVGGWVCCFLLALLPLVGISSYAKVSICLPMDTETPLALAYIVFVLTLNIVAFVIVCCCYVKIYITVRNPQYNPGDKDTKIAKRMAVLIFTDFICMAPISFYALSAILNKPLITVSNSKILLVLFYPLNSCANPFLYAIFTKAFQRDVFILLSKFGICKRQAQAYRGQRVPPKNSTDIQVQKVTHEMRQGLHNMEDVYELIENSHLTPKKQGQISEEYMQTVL

Brc1c(Br)c(Br)c(Br)c(Br)c1Br
activity change, negative = inhibition [1]: 0.318% [at 8.39 µM] (inactive)
activity change, negative = cytotoxicity [2]: 2.08% [at 8.39 µM] (inactive)
activity change, negative = cytotoxicity [3]: -1.74% [at 8.39 µM] (inactive)
activity change, negative = cytotoxicity [4]: 33% [at 8.39 µM] (inactive)
viability change, negative = cytotoxic [5]: -1.01% [at 6.97 µM] (inactive)
activity change, negative = cytotoxicity [6]: -6.42% [at 6.97 µM] (inactive)
activation [7]: 3.82% [at 6.97 µM] (inactive)

O=CCCl
outcome [1]: inactive
Potency [2]: inactive
Potency [8]: inactive
Potency [3]: inactive
Potency [6]: inactive
outcome [7]: inactive
Potency [9]: inactive

CC[C@H](O)C(C[C@H](C)N(C)C)(c1ccccc1)c1ccccc1
outcome [1]: inactive
Potency [2]: inactive
Potency [8]: inactive
outcome [5]: inactive
outcome [7]: inactive

BrCc1ccc(Br)cc1
outcome [1]: inactive
Potency [2]: inactive
Potency [8]: inactive
Potency [4]: inactive
outcome [5]: inactive
outcome [7]: inactive
Potency [9]: inactive

Cc1cccc2sc3nncn3c12
outcome [1]: inactive
Potency [2]: inactive
Potency [8]: inactive
Potency [4]: inactive
outcome [5]: inactive
outcome [7]: inactive
Potency [9]: inactive

CS(=O)(=O)Cl
Potency [2]: inactive
Potency [8]: inactive
Potency [10]: inactive
Potency [3]: inactive
Potency [4]: inactive
outcome [5]: inactive
Potency [6]: inactive
outcome [7]: inactive
Potency [9]: inactive

O=c1[nH]c2ccccc2n1C1CCNCC1
outcome [1]: inactive
Potency [2]: inactive
Potency [8]: inactive
Potency [4]: inactive
outcome [5]: inactive
Potency [6]: inactive
outcome [7]: inactive
Potency [9]: inactive

COC(=O)c1ccccc1CS(=O)(=O)NC(=O)Nc1nc(OC)cc(OC)n1
outcome [1]: inactive
Potency [2]: inactive
Potency [3]: inactive
Potency [4]: inactive
outcome [5]: inactive
Potency [6]: inactive
outcome [7]: inactive
Potency [9]: inactive

C=CCN1CC[C@]23CCCC[C@H]2[C@H]1Cc1ccc(O)cc13
outcome [1]: inactive
Potency [2]: inactive
Potency [8]: inactive
Potency [3]: inactive
outcome [5]: inactive
Potency [6]: inactive
outcome [7]: inactive
Potency [9]: inactive

O=C(CCl)NCO
outcome [1]: inactive
Potency [2]: inactive
Potency [8]: inactive
Potency [3]: inactive
outcome [5]: inactive
Potency [6]: inactive
outcome [7]: inactive
Potency [9]: inactive

CCN[C@@H](C)Cc1ccccc1
outcome [1]: inactive
Potency [2]: inactive
Potency [8]: inactive
Potency [4]: inactive
outcome [5]: inactive
Potency [6]: inactive
outcome [7]: inactive
Potency [9]: inactive

COc1ccccc1OC
Potency [2]: inactive
Potency [8]: inactive
Potency [10]: inactive
Potency [3]: inactive
Potency [4]: inactive
outcome [5]: inactive
Potency [6]: inactive
outcome [7]: inactive
Potency [9]: inactive

CCN[C@@H](C)Cc1cccc(C(F)(F)F)c1
outcome [1]: inactive
Potency [2]: inactive
Potency [3]: inactive
outcome [5]: inactive
Potency [6]: inactive
outcome [7]: inactive
Potency [9]: inactive

CC[C@H](N)c1ccccc1
outcome [1]: inactive
Potency [2]: inactive
Potency [10]: inactive
Potency [3]: inactive
Potency [4]: inactive
outcome [5]: inactive
Potency [6]: inactive
outcome [7]: inactive

CCCC(C)C1(CC)C(=O)N=C(S)NC1=O (stereo not drawn)
Potency [2]: inactive
Potency [8]: inactive
Potency [10]: inactive
Potency [3]: inactive
Potency [4]: inactive
outcome [5]: inactive
Potency [6]: inactive
outcome [7]: inactive
Potency [9]: inactive

CNC(=O)O/N=C(/CSC)C(C)(C)C
outcome [1]: inactive
Potency [2]: inactive
Potency [3]: inactive
Potency [4]: inactive
outcome [5]: inactive
Potency [6]: inactive
outcome [7]: inactive
Potency [9]: inactive

Oc1ccc(Cc2ccc(O)cc2)cc1
outcome [1]: inactive
Potency [2]: inactive
Potency [8]: inactive
Potency [3]: inactive
outcome [5]: inactive
outcome [7]: inactive

O=P(O)(O)CN(CP(=O)(O)O)CP(=O)(O)O
Potency [2]: inactive
Potency [8]: inactive
Potency [10]: inactive
Potency [3]: inactive
Potency [4]: inactive
outcome [5]: inactive
Potency [6]: inactive
outcome [7]: inactive

CCN(CCO)CCn1c(Cc2ccccc2)nc2c1c(=O)n(C)c(=O)n2C
Potency [2]: inactive
Potency [8]: inactive
Potency [10]: inactive
Potency [3]: inactive
Potency [4]: inactive
outcome [5]: inactive
Potency [6]: inactive
outcome [7]: inactive
Potency [9]: inactive

CCc1cc(OC)c(C[C@H](C)N)cc1OC
outcome [1]: inactive
Potency [2]: inactive
Potency [8]: inactive
outcome [5]: inactive
Potency [6]: inactive
outcome [7]: inactive
Potency [9]: inactive

CC(Cl)(Cl)Cl
Potency [2]: inactive
Potency [8]: inactive
Potency [10]: inactive
Potency [3]: inactive
Potency [4]: inactive
outcome [5]: inactive
Potency [6]: inactive
outcome [7]: inactive
Potency [9]: inactive

N#CN
Potency [2]: inactive
Potency [8]: inactive
Potency [10]: inactive
Potency [3]: inactive
Potency [4]: inactive
outcome [7]: inactive
Potency [9]: inactive

COc1ccc(CN2CCNCC2)c(OC)c1OC
Potency [2]: inactive
Potency [8]: inactive
Potency [10]: inactive
Potency [3]: inactive
outcome [5]: inactive
Potency [6]: inactive
outcome [7]: inactive
Potency [9]: inactive

C/C(=N\NC(=O)Nc1cc(F)cc(F)c1)c1ncccc1C(=O)O
Potency [2]: inactive
Potency [8]: inactive
Potency [10]: inactive
Potency [3]: inactive
Potency [4]: inactive and 68.6 µM (active)
outcome [5]: inactive
Potency [6]: inactive
outcome [7]: inactive
Potency [9]: inactive

CC(C)(C)C(=O)C(Cl)Cl
Potency [2]: inactive
Potency [8]: inactive
Potency [10]: inactive
Potency [3]: inactive
outcome [5]: inactive
Potency [6]: inactive
outcome [7]: inactive
Potency [9]: inactive

CN(C)C1CCCCC1
Potency [2]: inactive
Potency [8]: inactive
Potency [10]: inactive
Potency [3]: inactive
Potency [4]: inactive
outcome [5]: inactive
Potency [6]: inactive
outcome [7]: inactive
Potency [9]: inactive

Cc1cc(OC(=O)N(C)C)nn1C(=O)N(C)C
Potency [2]: inactive
Potency [8]: inactive
Potency [10]: inactive
Potency [3]: inactive
outcome [5]: inactive
Potency [6]: inactive
outcome [7]: inactive
Potency [9]: inactive

COC[C@@H](NC(C)=O)C(=O)NCc1ccccc1
Potency [2]: inactive
Potency [8]: inactive
Potency [10]: inactive
Potency [3]: inactive
outcome [5]: inactive
Potency [6]: inactive
outcome [7]: inactive

O=C/C=C/c1ccco1
Potency [2]: inactive
Potency [8]: inactive
Potency [10]: inactive
Potency [3]: inactive
Potency [4]: inactive
outcome [5]: inactive
Potency [6]: inactive
outcome [7]: inactive
Potency [9]: inactive

CN1COCN(Cc2cnc(Cl)s2)/C1=N\[N+](=O)[O-]
Potency [2]: inactive
Potency [8]: inactive
Potency [10]: inactive
Potency [3]: inactive
Potency [4]: inactive
Potency [6]: inactive
outcome [7]: inactive
Potency [9]: inactive

C[C@@H](N)[C@@H](O)c1ccccc1
Potency [2]: inactive
Potency [8]: inactive
Potency [10]: inactive
Potency [3]: inactive
outcome [5]: inactive
Potency [6]: inactive
outcome [7]: inactive
Potency [9]: inactive

CCNc1nc(NCC)nc(SC)n1
Potency [2]: inactive
Potency [8]: inactive
Potency [10]: inactive
Potency [3]: inactive
Potency [4]: inactive
outcome [5]: inactive
Potency [6]: inactive
outcome [7]: inactive
Potency [9]: inactive

COP(=O)(O)OC
Potency [2]: inactive
Potency [8]: inactive
Potency [10]: inactive
Potency [3]: inactive
Potency [4]: inactive
outcome [5]: inactive
outcome [7]: inactive
Potency [9]: inactive

ClCCN1CCCC1
Potency [2]: inactive
Potency [8]: inactive
Potency [10]: inactive
Potency [3]: inactive
outcome [5]: inactive
Potency [6]: inactive
outcome [7]: inactive

NNC(N)=O
Potency [2]: inactive
Potency [8]: inactive
Potency [10]: inactive
Potency [3]: inactive
Potency [4]: inactive
outcome [5]: inactive
Potency [6]: inactive
outcome [7]: inactive
Potency [9]: inactive

CCCCOC(C)=O
Potency [2]: inactive
Potency [8]: inactive
Potency [10]: inactive
Potency [3]: inactive
Potency [4]: inactive
outcome [5]: inactive
Potency [6]: inactive
outcome [7]: inactive
Potency [9]: inactive

NC(=O)OCCCc1ccccc1
Potency [2]: inactive
Potency [8]: inactive
Potency [10]: inactive
Potency [3]: inactive
Potency [4]: inactive
outcome [5]: inactive
Potency [6]: inactive
outcome [7]: inactive
Potency [9]: inactive

CCCN1CCC[C@@H]2Cc3nc(N)ncc3C[C@H]21
Potency [2]: inactive
Potency [8]: inactive
Potency [10]: inactive
Potency [3]: inactive
Potency [4]: inactive
outcome [5]: inactive
outcome [7]: inactive
Potency [9]: inactive

CCC(=O)c1ccc(Cl)cc1
Potency [2]: inactive
Potency [8]: inactive
Potency [10]: inactive
Potency [3]: inactive
Potency [4]: inactive
outcome [5]: inactive
Potency [6]: inactive
outcome [7]: inactive
Potency [9]: inactive

CCSC(=O)Cl
Potency [2]: inactive
Potency [8]: inactive
Potency [10]: inactive
Potency [3]: inactive
Potency [4]: inactive
outcome [5]: inactive
outcome [7]: inactive
Potency [9]: inactive

CON(C)C(=O)Nc1ccc(Br)cc1
Potency [2]: inactive
Potency [8]: inactive
Potency [10]: inactive
Potency [3]: inactive
outcome [5]: inactive
Potency [6]: inactive
outcome [7]: inactive
Potency [9]: inactive

C=CC(=O)OCCN(C)C
Potency [2]: inactive
Potency [8]: inactive
Potency [10]: inactive
Potency [3]: inactive
outcome [5]: inactive
Potency [6]: inactive
outcome [7]: inactive

O=C(O)C(Br)(Br)Br
Potency [2]: inactive
Potency [8]: inactive
Potency [10]: inactive
Potency [3]: inactive
Potency [4]: inactive
outcome [5]: inactive
Potency [6]: inactive
outcome [7]: inactive
Potency [9]: inactive

From PubChem BioAssay (Tox21)
